The values that follow come from PubChem BioAssay (NCATS).

Results filed as inconclusive are left out. A number with no mark means an inactive call. Calls come from the whole dose curve; as a rule, active = well fitted inhibition curve with a large enough effect; inconclusive = small, poorly fitted or top-dose-only effect; inactive = flat fitted curve, though single readings scatter.
% is set by controls: 0 for no effect and ±100 for the full control effect.

Sequence of Calcium and integrin-binding protein 1 (Homo sapiens) (Q99828 whole entry, looked up): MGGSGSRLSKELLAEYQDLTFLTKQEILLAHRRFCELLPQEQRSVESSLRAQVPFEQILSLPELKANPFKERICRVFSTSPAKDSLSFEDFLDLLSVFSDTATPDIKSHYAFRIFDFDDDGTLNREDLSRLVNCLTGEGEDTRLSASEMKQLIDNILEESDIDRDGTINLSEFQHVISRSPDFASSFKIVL

For this assay, the target named is Calcium and integrin-binding protein 1 (Homo sapiens) (UniProt Q99828). Briefly: Primary qHTS for Identification of Calcium Integrin Binding Protein 1 (CIB1) Competitor (AID 1508620).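 Note: GST tagged CIB1 binding a fluorescein labelled alphaIIb integrin peptide tracer; top concentration of the series differs between compounds.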 The settings on record: CIB1-GST / FITC-alphaIIb peptide fluorescence polarization; series mostly up to 114 µM; activity change, negative = inhibition: at the top concentration. The essentials:
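Fluorescence polarization competition: CIB1-GST (1 uM final) preincubated with compound 15 min at room temperature, then FITC-labeled alphaIIb peptide (100 nM final) added for another 15 min. Polarization read at Ex 480/Em 540.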
On to `C/C(=C/CO)CCC1C(C)CCC2C(C)(C)CCCC12C` (centres undefined), for which the “activity change, negative = inhibition” value is 0.443%.

Regarding `CC(C)Oc1ccc(-c2cnc3c(-c4ccnc5ccccc45)cnn3c2)cc1`, the “activity change, negative = inhibition” value is 4.35%.

Regarding `CC(=O)[C@H]1CC[C@H]2[C@@H]3CC=C4C[C@@H](OS(=O)(=O)O)CC[C@]4(C)[C@H]3CC[C@]12C`, the “activity change, negative = inhibition” value is 2.13%.

As for `CCCN(CCc1ccsc1)C1CCc2c(O)cccc2C1` (centres undefined), the “activity change, negative = inhibition” value is 2.87%.

Turning to `CC1(C)CCC2(C(=O)OC3OC(COC4OC(CO)C(O)C(O)C4O)C(O)C(O)C3O)CCC3(C)C(=CCC4C5(C)CCC(OC6OCC(O)C(O)C6O)C(C)(C)C5CCC43C)C2C1O` (centres undefined), the “activity change, negative = inhibition” value is 2.9% [at 30.2 µM].

As to `CNC(C)C(=O)NC(C(=O)N1CCCC1C(=O)Nc1snnc1-c1ccccc1)C1CCCCC1` (centres undefined), the “activity change, negative = inhibition” value is 7.54%.

Take `Cc1cc(OCCCS(C)(=O)=O)cc(C)c1-c1cccc(COc2ccc3c(c2)OCC3CC(=O)O)c1` (centres undefined): the “activity change, negative = inhibition” value is -7.14%.

As to `Cc1cc(C)c2c(c1)C(N(Cc1cc(C(F)(F)F)cc(C(F)(F)F)c1)c1nnn(C)n1)CCCN2CC1CCC(C(=O)O)CC1` (centres undefined), the “activity change, negative = inhibition” value was 2.61%.

In the case of `CC(C)(C)NC(=O)[C@H]1CC[C@H]2[C@@H]3CC[C@H]4NC(=O)CC[C@]4(C)[C@H]3CC[C@]12C`, the “activity change, negative = inhibition” value is 1.32%.

In the case of `C=C1C(=O)O[C@@H]2[C@H]1CC[C@H](C)C(CCC(=O)O)C2(C)O` (some centres undefined), the “activity change, negative = inhibition” value is -5.61%.

For the compound `Clc1ncoc1-c1c[nH]c2ccccc12`, the “activity change, negative = inhibition” value is -0.863%.

In the case of `C=C1C(=O)O[C@@H]2C[C@]3(C)[C@@H](CCC(C)O)[C@@H]3C[C@H]12` (some centres undefined), the “activity change, negative = inhibition” value was 1.63%.

In the case of `Nc1nc2c(ncn2C2OC3COP(=O)(O)OC3C2O)c(=O)[nH]1` (centres undefined), the “activity change, negative = inhibition” value is 4.79%.

Consider `C[C@@H]1O[C@@H](O[C@H]2[C@H](O[C@H]3CC[C@@]4(C)C(CC[C@]5(C)C4C=C[C@]46OC[C@@]7(CCC(C)(C)C[C@H]74)[C@@H](O[C@@H]4O[C@@H](C)[C@H](O)[C@@H](O)[C@H]4O)C[C@]65C)[C@]3(C)CO)O[C@H](CO)[C@@H](O)[C@@H]2O[C@@H]2O[C@H](CO)[C@@H](O)[C@H](O)[C@H]2O)[C@H](O)[C@H](O)[C@H]1O` (some centres undefined), for which the “activity change, negative = inhibition” value was 3% [at 30.2 µM].

For `Cn1cc(-c2ccc3c(c2)CCN3C(=O)Cc2cccc(C(F)(F)F)c2)c2c(N)ncnc21`, the “activity change, negative = inhibition” value is 3.93%.

For the compound `COc1cc(C(C)=O)c(OC)c2c1OC(C)(C)C=C2`, the “activity change, negative = inhibition” value is -2.43%.

Consider `CCCc1cc(C)[nH]c(=O)c1CNC(=O)c1cc(-c2ccc(N3CCN(C(C)C)CC3)nc2)cc2c1cnn2C(C)C`, for which the “activity change, negative = inhibition” value is 1.56%.

Regarding `C/C=C(\C)C(=O)O[C@@H]1[C@@H](C)[C@]2(O)[C@@H]3C=C(C)C(=O)[C@H]3CC(CO)=C[C@H]2C2C(C)(C)[C@@]21OC(=O)C(C)CC` (some centres undefined), the “activity change, negative = inhibition” value was 3.1% [at 57.7 µM].

`C[C@@H]1CN(CC(=O)N2CC(C)(C)c3ncc(Cc4ccc(F)cc4)cc32)[C@@H](CN2CCOC[C@H]2C)CN1`: the “activity change, negative = inhibition” value is 1.94% [at 57.7 µM].

Take `CC(=O)NC(C)c1cnc(-c2cnc(Oc3ccc(OC(C)C)cc3)s2)s1` (centres undefined): the “activity change, negative = inhibition” value is -5.49%.

Regarding `CC[C@@H]1C[C@]1(NC(=O)[C@@H]1C[C@@H]2CN1C(=O)[C@H](C(C)(C)C)NC(=O)OCC(C)(C)CCCCc1cccc3c1CN(C3)C(=O)O2)C(=O)NS(=O)(=O)C1CC1`, the “activity change, negative = inhibition” value was -4.47%.

Consider `O=C(Nc1cnc(Cl)nc1)c1ccc(F)c(F)c1`, for which the “activity change, negative = inhibition” value is -0.139%.

Turning to `COC(=O)Nc1cc(Nc2cc(NC3CC3)c3ncc(C#N)n3n2)c(Cl)c(N2CCN(C)CC2)c1`, the “activity change, negative = inhibition” value is -1.96% [at 57.7 µM].

Consider `C=CC(=O)Nc1ccc2ncnc(Nc3cccc(Br)c3)c2c1`, for which the “activity change, negative = inhibition” value was 33.7%.

Turning to `C[C@H](Nc1cc2c(-c3ccc4c(c3)OCO4)noc2cn1)c1ccccc1`, the “activity change, negative = inhibition” value is 0.248%.

`CCCn1cc2c(nc(NC(=O)Nc3ccc(OC)cc3)n3nc(-c4ccco4)nc23)n1`: the “activity change, negative = inhibition” value is -14%.

As to `CC(C)CC(=O)c1c(O)cc2c(c1O)C(CC(C)C)C1=C(O2)C(C)(C)C(=O)C(C)(C)C1=O` (centres undefined), the “activity change, negative = inhibition” value is -16.7% [at 57.7 µM].

Turning to `C=C1C(=O)OC2CC(C)C(CCC(C)O)=CCC12` (centres undefined), the “activity change, negative = inhibition” value is -6.45%.

On to `O=C(NCc1cccs1)c1cc2nc(-c3ccco3)cc(C(F)(F)Cl)n2n1`, for which the “activity change, negative = inhibition” value was -12.1%.

Consider `Cc1cnc(-c2ccccc2C(C)C)nc1NCc1ccc(-n2ccnn2)cc1`, for which the “activity change, negative = inhibition” value was -7.66%.

In the case of `COc1cc2ncc(-c3ccccc3)nc2cc1OC`, the “activity change, negative = inhibition” value is 0.511%.

Take `COc1cc2c(cc1O)C1(Cc3ccc4c(c3C1O)OCO4)[N+](C)([O-])CC2` (centres undefined): the “activity change, negative = inhibition” value is 3.61% [at 57.7 µM].

For `Nc1nccc(-c2c(-c3ccc(F)cc3)ncn2C2CCCCC2)n1`, the “activity change, negative = inhibition” value is 0.93%.

As for `C1=C/COCc2cc(ccc2OCCN2CCCC2)Nc2nccc(n2)-c2cccc(c2)COC/1`, the “activity change, negative = inhibition” value was 4.51%.

For `CC(=O)OC1C(OC(=O)c2ccccc2)C2C(=C(C)CCC2(C)C)C23CCC(C)(C2)C(=O)CC13` (centres undefined), the “activity change, negative = inhibition” value is -2.95% [at 57.7 µM].

For the compound `Cn1c(=O)c2c(ncn2Cc2ccc(C(C)(C)C)cc2)n(C)c1=O`, the “activity change, negative = inhibition” value is -2.72%.

For `Cc1ccc(-c2ncc[nH]2)cc1NC(=O)c1ccc(OCc2ccccn2)cc1`, the “activity change, negative = inhibition” value is 5.09%.

Consider `CCC(C)(OC(C)=O)C(=O)O[C@H]1[C@H](OC(C)=O)[C@]2(CO)[C@H](O)[C@H](O)[C@]3(C)C(=CCC4[C@@]5(C)CC[C@H](O[C@@H]6O[C@H](C(=O)O)[C@@H](O)[C@H](O[C@@H]7OC[C@H](O)[C@H](O[C@@H]8OC[C@H](O)[C@H](O)[C@H]8O)[C@H]7O)[C@H]6O[C@@H]6O[C@H](CO)[C@@H](O)[C@H](O)[C@H]6O)C(C)(C)C5CC[C@]43C)[C@@H]2CC1(C)C` (some centres undefined), for which the activity change, negative = inhibition is 5.33% [at 12.4 µM].

As for `Cc1cc(C(=O)Nc2cc(Oc3ccc4nc(NC(=O)C5CC5)cn4n3)ccc2C)n(C)n1`, the “activity change, negative = inhibition” value was 0.271%.
